SMILES strings stand for the structures.

The target in the test is AMP-activated protein kinase, AMPK (Homo sapiens) (UniProt P54646+O43741+P54619+Q9UGJ0+Q9Y478+Q13131+Q9UGI9). In words: AMP-dependent Kinase enzyme assay. An in vitro enzyme assay that detects ADP turnover that is directly proportional to AMPK activity. This uses naive AMPK that is activated during the assay with MK-8722. Set-up: scale not given: direction of the effect not stated beside the values. Type of test: functional. As to conditions: 30 µM.
As for `CC(C)N1CCCC(CNC(=O)CN(C)S(=O)(=O)c2ccccc2)C1` (centres undefined), the Percent Effect is -1.71%.

For the molecule `CCc1ccc(C(=O)NC2CCN(c3ccn(C)n3)C2)o1` (centres undefined), the Percent Effect amounted to 1.78%.

For the molecule `CN1C[C@]2(CC[C@@H](C(=O)N3CCOCC3)CC2)Oc2ccccc2C1=O`, the Percent Effect was 11.1%.

Regarding `COC(=O)CC1CN(Cc2ccn(-c3ccc(F)cc3)n2)CCO1` (centres undefined), the Percent Effect was -6.96%.

As to `Cc1nn(C)c(C)c1C1CCCN1CC(=O)N(C)c1nccs1` (centres undefined), the Percent Effect worked out at 10.2%.

As to `O=C(CCC1CCCO1)NCCN1CCCCC1` (centres undefined), the Percent Effect was -1.67%.

With `CC(C)N(C(=O)Cn1cc(Cl)cn1)c1ccccc1`, the Percent Effect is -3.03%.

Take `COc1cc(OC)cc(-c2cccc3c2OC(CN)C3)c1` (centres undefined): the Percent Effect is -5.59%.

Regarding `c1csc(-c2noc(C3CNC3)n2)c1`, the Percent Effect worked out at 8.02%.

Consider `CC1(c2ncc(CN3CCSCC3)cn2)CCCCO1` (centres undefined), for which the Percent Effect is -1.61%.

Turning to `CCSc1ncc(CN2CCN(c3ccc(C#N)cc3)C(=O)C2)cn1`, the Percent Effect was 2.89%.

With `COc1coc(CN2CCCC3(CCC(=O)N(C4CC4)C3)C2)cc1=O` (centres undefined), the Percent Effect was -2.13%.

Consider `CC(O)C(=O)N1CCC(c2[nH]ncc2-c2ccccc2)CC1` (centres undefined), for which the Percent Effect was -11.2%.

Turning to `CCCSCC(=O)NCc1cccc(CN(C)CC)c1`, the Percent Effect amounted to 5.85%.

Consider `CC(C)CC(=O)N1Cc2ccccc2CC1C(=O)Nc1nccs1` (centres undefined), for which the Percent Effect was -4.39%.

For `O=C(NCCc1ccncc1)c1cccc(S(=O)(=O)NC2CC2)c1`, the Percent Effect was -4.52%.

Turning to `COc1ccc(O)c(C(=O)NCC2CCCN(C3CCOCC3)C2)c1` (centres undefined), the Percent Effect was found to be 12.5%.

On to `Cc1cc(NC(=O)N2CCC[C@@H]2CO)nn1-c1cccc(Cl)c1`, for which the Percent Effect is -3.24%.

As for `CCN1CCCC(NC(=O)c2ccc(C)[nH]c2=O)C1` (centres undefined), the Percent Effect was -5.78%.

`CSc1nccc(N2CCC3(CCCN(Cc4cccc(C)c4)C3)C2)n1` (centres undefined): the Percent Effect was 5.62%.

For `CCN(CC)C1CCN(c2ncnc3c2CCN(C(=O)C2CC2)C3)C1` (centres undefined), the Percent Effect is -3.94%.

As for `Cc1cc(C)nc(N2CCCC(C)(c3[nH]ncc3C(=O)N(C)C)C2)n1` (centres undefined), the Percent Effect is 4.6%.

In the case of `C=C(C)CN(CC)C(=O)CN1CCCC1C(=O)N(C)C` (centres undefined), the Percent Effect was found to be 3.77%.

As to `CC(C(=O)N1CCC(c2[nH]ncc2-c2ccccc2)CC1)n1cncn1` (centres undefined), the Percent Effect was -1.59%.

With `Cn1cc(CC(=O)N2CCCC(c3ccn[nH]3)C2)cn1` (centres undefined), the Percent Effect was -1.05%.

As to `COc1ccc(N2CCN(Cc3noc(CC(C)C)n3)C(C)C2=O)cc1` (centres undefined), the Percent Effect amounted to 0.845%.

For the molecule `C[C@@H]1CN(Cc2nc(C(N)=O)no2)CC[C@@]1(O)C1CCOCC1`, the Percent Effect worked out at 5.22%.

In the case of `CCCn1cc(-c2cc(C(=O)N(C)C)c3ccc(OC)cc3n2)cn1`, the Percent Effect is 8.93%.

With `Cc1nc(CN2CCN(S(=O)(=O)N3CCCCC3)CC2)oc1C`, the Percent Effect was -4.45%.

Turning to `CCn1ncnc1C1CC(=O)NCc2nc(N3CCOCC3)sc21` (centres undefined), the Percent Effect is -10.6%.

In the case of `CC(C)(C)c1noc(CCC(=O)N2CCNC(=O)C2)n1`, the Percent Effect was -9.99%.

Regarding `Cc1cnc(C(=O)NCC2CCOc3ccccc3C2)cn1` (centres undefined), the Percent Effect was -2.4%.

With `O=C(Nc1cccnc1)NC1CCN(c2ccccc2OC(F)F)C1` (centres undefined), the Percent Effect was found to be 0.675%.

`COCCN(CC(F)F)c1cc(COC)nc2ncnn12`: the Percent Effect was determined as 0.272%.

On to `O=C(NC1CCN(Cc2ccc(F)cc2)CC1)c1ccc2c(c1)CCC2`, for which the Percent Effect was -2.43%.

As to `CN(c1ncc(S(N)(=O)=O)s1)C1CCc2ccccc2C1` (centres undefined), the Percent Effect is 5.32%.

`O=C1CN(C(=O)c2cc3c(F)cc(Br)cc3[nH]2)CCN1`: the Percent Effect was 8.46%.

As to `NCC1Cc2cccc(-c3ccc(O)c(F)c3)c2O1` (centres undefined), the Percent Effect was 89.9%.

As to `CSc1nccc(N2CCC(NCc3nc(C)cc(C)n3)CC2)n1`, the Percent Effect worked out at 7.66%.

Values taken from ChEMBL document CHEMBL3988442, “University of Dundee, Small-Polar-MMV Screening Library” (2021).
